Test results published in ChEMBL document CHEMBL4513216, “Probing the Open Global Health Chemical Diversity Library for Multistage-Active Starting Points for Next-Generation Antimalarials” (ACS Infect Dis, 2020).
The whole screen tested about 65,000 compounds, of which about 2,100 (3.2%) showed an effect of 50% or more. The median lay at about -52%. Many of the other results were omitted from the sample, so strong results are more common in it than they were.

The molecules below were run on Plasmodium falciparum (assay: Screen against P. falciparum Asexual Blood Stage (ABS), at 5uM). Details: tested at 5 uM.
Assay type: functional, Dd2

Compound	INHIBITION [%]
CCC(c1ccc(F)cc1F)N1CCN(CCO)CC1 (configuration not stated)	34.1
COc1ccc2c(c1)C(NCCc1ccccn1)CCCO2 (configuration not stated)	57.6
Nc1ccc(CC2CCCN(Cc3c[nH]cn3)C2)nn1 (configuration not stated)	-87
CN(Cc1ccccc1)c1ncccc1CNC1CCCC1	65.6
CCOC(=O)N1CCc2ccccc2C12CCNCC2	54.6
Cc1c(C)n(-c2ccccn2)c2nc3c(c(N)c12)CCCC3	21.3
CCNC(=O)N(C)C1CCN(Cc2ncc(C)c(OC)c2C)CC1	69
CCOC(=O)[C@]12CCCN(Cc3cccs3)C[C@H]1CN(CC(C)C)C2	14.6
c1ccc2c(NC3CCc4ncnn4C3)ncnc2c1 (configuration not stated)	-38
O=C(NCC(F)F)c1ccc(S(=O)(=O)NCCc2ccncc2)cc1	16.5
CC(=O)Nc1nc(C(=O)N2CCCC(n3cncn3)C2)cs1 (configuration not stated)	-101
COc1ccc(OC)c(CN2CCC(c3cc(O)nc(C)n3)C2)c1 (configuration not stated)	-1.68
COC(=O)CN(C(=O)c1cc(C)c(F)cc1F)c1cccc(C)n1	-97.6
CN(C)C(=O)c1ccc2c(c1)nc(N1CC[C@H](O)C1)n2C	-58.1
Cc1nccn1CCCn1cncc1-c1ccc2c(c1)CC(C)N2C (configuration not stated)	49.8
CCOC(=O)Cc1n[nH]c(-c2cncc(Br)c2)n1	-109
CC(C)C(NC(N)=O)C(=O)NCc1ccc(N2CCCC2)nc1 (configuration not stated)	-34.4
Cn1cc(C2CCCN2Cc2csc(-c3ccccc3)n2)cn1 (configuration not stated)	53.8
c1ncn(CC2CCCCN2Cc2cn3ccsc3n2)n1 (configuration not stated)	61.4
Cc1ccc(CN2C[C@@H]3CCCO[C@@H]3[C@H](N(C)Cc3ccco3)C2)o1	39.7
CN(Cc1ccccc1F)C(C(N)=O)c1ccccc1 (configuration not stated)	-90
CN1CCCC1CNC(=O)CCOc1ccc(Cl)cc1 (configuration not stated)	67.9
Cc1nn(C)c(N2CCOCC2)c1CNC1CCc2ccccc21 (configuration not stated)	45.3

Compound	INHIBITION [%]
Fc1ccc(CN2CCC3(CC2)CCN(c2ncccn2)CC3)cc1	55
c1ccc(C2CCCN(Cc3cc4n(n3)CCNC4)CC2)cc1 (configuration not stated)	37.2
Cn1c2ccccc2c2ncn(CCN3CCOCC3)c(=O)c21	-57.9
Cc1cnc(N2CCc3c(c(COc4cncnc4)nn3C)C2)nc1	-95
Cc1cc2n(n1)CCN(c1nc(N(C)C)nc3c1CCNC3)C2	57.8
Cc1ccc(CN(CCCn2ccnc2)Cc2c[nH]nc2C(C)(C)C)s1	33.5
CCc1nnc(NC(=O)c2ccc(C3CCCN3CC(C)C)s2)s1 (configuration not stated)	-54.1
Cc1occc1C(=O)N1CCO[C@H]2[C@@H](Oc3ccccn3)CC[C@@H]21	-73.5
Cc1nccn1-c1ccc(N2CCC(NC(C)CC(C)C)CC2)cc1 (configuration not stated)	30.2
COc1cc(CNCCn2ccnc2)cc2c1OCO2	-86.4
Cc1nn(C)c2cn(C(C)C(=O)NCc3ccccn3)nc12 (configuration not stated)	-17.6
Cc1cc(C)c(Cn2cncn2)cc1CN1CC[C@@H]2CC[C@H](C1)N2	13.3
COc1cc(N2CCCC3(CCN(c4cccnc4)C3=O)C2)ncn1 (configuration not stated)	-14.1
Cc1ncoc1C(=O)N1CCOC(Cc2ccccc2)C1 (configuration not stated)	-121
CS(=O)(=O)NC[C@H]1Cn2c(-c3ccc(F)cc3)cnc2CO1	-34.5
O=C(N[C@H]1CN(c2nc(CO)cs2)C[C@@H]1C1CC1)C1CCCCC1	-26.4
CCOc1cc(CN(C)CCC(=O)OC)ccc1OC(F)F	-133
Cc1cc(CN(C)Cc2csc(-c3cccs3)n2)n[nH]1	-130
Cc1nn(C)c(N2CCOCC2)c1CNC1CCc2cc(F)ccc21 (configuration not stated)	40.1
CC(C)(CNC(=O)C(C)(C)c1ccccc1F)C(N)=O	-83
COC(=O)CCN1CCCC1c1cccc2c1OCCO2 (configuration not stated)	-42.1
COc1ccc(CN2C[C@@H]3OCCN(CCN4CCCC4)[C@@H]3C2)cc1	64
Cc1ccccc1NC(=O)N1CCN(Cc2noc(C3CC3)n2)CC1	-69.4

Compound	INHIBITION [%]
CC(=O)N1CCc2nc(-c3ccc(F)cc3)nc(NC(C)C)c2CC1	6.79
CC(C)c1nn(C)c(N2CCOCC2)c1CNCc1cscn1	-72.2
CN(Cc1ccccc1)S(=O)(=O)N1C[C@@H](C(=O)O)[C@H](C2CC2)C1	-76.5
Cc1cc(C[C@@H]2CCC[C@H]2NCc2ccccc2F)on1	-4.92
Cc1cc(C)n(CC2CCCN2C(=O)c2c(C)noc2C)n1 (configuration not stated)	-97.8
CCC(NC(=O)c1ccco1)c1ccccc1OCC(=O)N1CCCC1 (configuration not stated)	-51.4
CN(Cc1cccnc1)C1COC2(CCN(Cc3nccs3)CC2)C1 (configuration not stated)	-52.5
Cc1cnn(CC(C)NCc2ccc(OCc3cccnc3)cc2)c1 (configuration not stated)	36.7
COCC(=O)N(C)Cc1ccc(F)c(F)c1	-52.4
CC(C)CC(=O)N1CCC2(CC1)COCCN2Cc1ccc(F)cc1	-3.2
CCc1nnsc1C(=O)NCc1nnc2n1CCC2	-217
Cc1cc(C(=O)N(C)Cc2cnn(C)c2C)n(C)n1	-72.2
O=C(c1sccc1C1CC1)N1CCN(Cc2cscn2)CC1	-52.2
Cn1cc(CN2CCOC(c3cccc(-c4cncnc4)n3)C2)cn1 (configuration not stated)	-54.2
CNc1nc(CNC(=O)Nc2cccc(CSC)c2)cs1	28.7
Cc1nc(-c2ccc(F)cc2)cc(C2CCNCC2)n1	-33.4
Cc1cccc(CN2CCC3(CCN(Cc4ccccn4)C3)C2=O)c1 (configuration not stated)	27.8
CN(C)c1nccc(C2CN(c3ccccc3)CCO2)n1 (configuration not stated)	-40.1
COc1ccc(CN2CCCC3(CCN(c4ccsc4)C3=O)C2)cc1 (configuration not stated)	62.3
Cn1cc(N2CC3(CCN(Cc4ccsc4)CC3)OCC2=O)cn1	-22.1
O=C(NC1CCNC1)C1(N2CCCCC2)Cc2ccccc2C1 (configuration not stated)	33.8
